Compound activity: PubChem, National Center for Advancing Translational Sciences (NCATS)
An excerpt weighted towards active compounds, which were near 2.4% of everything screened.
D2 ag-1 – agonists of human D2 dopamine receptor (beta-arrestin). P14416. DiscoveRx PathHunter D2 beta-arrestin, luminescence, 90 min; 100% = 57 uM dopamine signal. activation, % (no concentration beside the values). hit rate 0.084% among 360,000; in the data active = activation above about 40%; inconclusive = between about 15% and that limit
Target sequence (P14416 whole entry, looked up): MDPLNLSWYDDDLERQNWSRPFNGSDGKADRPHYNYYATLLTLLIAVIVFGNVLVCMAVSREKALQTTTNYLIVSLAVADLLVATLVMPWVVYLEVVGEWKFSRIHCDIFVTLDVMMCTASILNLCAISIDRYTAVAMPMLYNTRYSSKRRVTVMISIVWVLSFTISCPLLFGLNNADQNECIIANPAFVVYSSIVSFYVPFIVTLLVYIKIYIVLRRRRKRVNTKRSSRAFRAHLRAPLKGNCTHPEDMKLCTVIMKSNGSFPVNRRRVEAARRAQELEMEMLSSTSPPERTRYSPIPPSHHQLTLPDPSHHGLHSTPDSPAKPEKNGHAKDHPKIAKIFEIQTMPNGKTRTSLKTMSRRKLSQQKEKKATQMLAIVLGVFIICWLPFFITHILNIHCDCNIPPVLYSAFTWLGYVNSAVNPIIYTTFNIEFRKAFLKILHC
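Agonist mode: compounds alone added to overnight-plated D2 PathHunter cells for 90 min at 37 C, with 57 uM final dopamine (EC100) defining full response. Beta-arrestin recruitment detected by chemiluminescent reagent, read after 1 h at ambient temperature.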
D2 PAM-1 – positive allosteric modulators of human D2 dopamine receptor | HEK293 T-REx D2, calcium flux, EC20 dopamine potentiation | potentiation, % at 10 µM | hit rate 0.34% among 340,000 | AID 485347;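 active = potentiation over 3 SD above the plate norm, cut at about 30% in these data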; note: 0% is about no effect
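Potentiation of an EC20 dopamine calcium response measured kinetically over 180 s, after a preceding 180 s compound-only read flagging agonists. Cells: inducible Hek293 Trex D2 line, 4000/well, cultured overnight at 30 C before dye loading.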
D2 PAM-2 – human D2 receptor positive allosteric modulation. P14416. DiscoveRx D2 beta-arrestin cells, luminescence, 90 min; 100% = 57 uM dopamine signal. potentiation, % (test concentration not listed). hit rate 0.23% among 360,000. AID 624464; in the data active = potentiation above about 50%; inconclusive = mostly about 30% to 49%
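PathHunter beta-arrestin assay in DiscoveRx D2 cells. Compounds were added with an EC20 of dopamine (50 nM final) for 90 min at 37 deg C. Luminescence was read 1 h after detection reagent, with 57 uM dopamine as the EC100 control.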
D2 antag – antagonizes the human D2 dopamine receptor; P14416; HEK293 TREx D2 cells, calcium flux, dopamine EC80; inhibition, % at 10 µM; hit rate 2% among 340,000; AID 485344; in the data active = inhibition above about 30%; inactive = below that, where a call was filed; note: 0% is about no effect
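Tetracycline-induced HEK293 T-REx cells expressing D2 force-coupled to calcium signalling were dye-loaded, exposed to compound for 180 s, then challenged with an EC80 of dopamine; calcium flux was followed kinetically for a further 180 s.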
D2 ag-2 – agonists of human D2 dopamine receptor. HEK293 T-REx D2 cells, calcium flux agonist mode. activation, % at 2 µM. hit rate 0.53% among 340,000. AID 485358;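 active = activation over 3 SD above normal in the single-dose calcium agonist read, cut at about 30% in these data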; note: 0% is about no effect
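Tetracycline-induced HEK293 T-REx cells with force-coupled D2 receptor, plated overnight at 30 C, loaded with no-wash calcium dye. After a 10 s baseline, compound was pin-added and calcium flux read kinetically for 180 s; calcium rises flagged agonists.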
Starred values were filed as active, the others as inactive; ? = inconclusive; . = not tested or not shown.

SMILES	D2 ag-1	D2 PAM-1	D2 PAM-2	D2 antag	D2 ag-2
Cc1ccc2c(=O)c(C(=O)c3ccc(F)cc3)cn(CC(=O)NCc3ccco3)c2n1	5	-2	15	33*	0
CN1C(=O)/C(=C\c2ccc(OC(=O)c3ccco3)cc2)SC1=S	-4	10	-8	48*	1
Cc1cccc2sc(NNC(=O)C3COc4ccccc4O3)nc12 (stereo unspecified)	7	-2	5	10	-1
C[C@H](NC(=O)c1nc[nH]c1C(=O)N[C@@H](C)c1ccccc1)c1ccccc1	-2	19	-4	-3	0
CCSc1nnc(NC(=O)c2c(-c3ccccc3Cl)noc2C)s1	-3	15	23	109*	1
CN1CCN(C(c2ccc(F)cc2)c2nnnn2Cc2cccs2)CC1 (stereo unspecified)	-5	.	-18	.	.
Cc1nn2c(=O)cc(COC(=O)COc3ccc(F)cc3)nc2s1	.	4	.	.	0
COc1ccc(C(=O)NNC(=O)COc2ccc(Cl)cc2C)cc1S(=O)(=O)N1CCOCC1	-2	-2	-12	33*	0
S=C(NCCc1ccccc1)Nc1cccc2cnccc12	0	4	0	-10	4
N#Cc1c(-c2ccccc2)nc(SCc2cccc(Cl)c2)[nH]c1=O	2	0	1	30*	-1
Cc1nc(N)sc1C(=O)N/N=C/c1ccccc1[N+](=O)[O-]	.	5	.	33*	1
N=C(N)SCc1nc2ccccn2c1Br	0	-3	-22	2	0
Cc1ccc(N=C(NO)c2nonc2N)c(C)c1	0	-4	-2	9	1
Cc1cc(NC(=O)C2C3C(=O)N(CC4CCCO4)C(C(=O)NCc4ccccc4)C34C=CC2(C)O4)no1 (stereo unspecified)	-2	6	-5	33*	1
Cc1cc(C(=O)N2CCN(S(=O)(=O)c3ccccc3F)CC2)c(C)o1	2	47*	-2	-2	0
CC(Sc1nc2ccccc2c(=O)n1CCc1ccc(S(N)(=O)=O)cc1)C(=O)NC(N)=O (stereo unspecified)	9	40*	1	3	-2
O=C(COC(=O)CCCC1=NS(=O)(=O)c2ccccc2N1)Nc1ccccc1	-5	38*	-19	3	0
O=C(CN1CCN(c2ccc(F)cc2)CC1)N1N=CCC1c1ccccc1 (stereo unspecified)	1	2	-19	36*	0
O=C1/C(=C/c2ccc(Cl)cc2)SC(=S)N1CCC(=O)N1CCCCC1CCO (stereo unspecified)	4	8	-12	31*	0
O=C1C(=O)c2ccccc2C(O)=C1c1cccc([N+](=O)[O-])c1	-10	12	-19	48*	1
O=C(NCCSc1c[nH]c2ccccc12)c1c(F)cccc1F	-2	5	1	4	0
O=C(NCc1cccnc1)c1ccc(COc2ccccc2Br)cc1	5	-22	-11	53*	-2
Oc1ccc(Nc2ccc3ccccc3c2)cc1	3	.	66*	.	.
Clc1ccc(-c2ccc(/C=N/Nc3nncc(-c4ccccc4)n3)o2)cc1	-3	-3	-7	-6	0
CCC(C)NC(=O)C(CCSC)NC(=O)c1ccccc1 (stereo unspecified)	-5	2	1	23	1
SMILES	D2 ag-1	D2 PAM-1	D2 PAM-2	D2 antag	D2 ag-2
Cc1cccc(CNC(=O)Cc2ccc(NC(=O)N3CCCCc4ccccc43)cc2)c1	.	12	.	.	0
COc1ccc(Cn2c(C)nc3c(c2=O)c2nc4ccccc4nc2n3Cc2ccco2)cc1	0	.	0	.	.
CCOC(=O)N1CCc2c(sc3c2c(=O)n(CCc2ccccc2)c(=O)n3Cc2c(F)cccc2Cl)C1	.	-3	.	.	0
O=C(Nc1cccc(S(=O)(=O)N2CCOCC2)c1)c1ccc(N2CCCC2=O)cc1	0	-12	-1	11	1
C/C(=N/Nc1ccc(C(=O)O)cc1)c1ccc(O)c(O)c1O	?	0	85*	-6	0
CCOC(=O)N1CCC(NCCNC(=O)c2ccc(F)c(F)c2)CC1	2	-16	-23	59*	20
CN(C)CCOC(c1ccccc1)c1ccccc1	-6	-12	-11	-13	2
O=C(CSc1c2c(nc3ccccc13)CCC2)Nc1ccc(F)cc1	.	-5	.	.	0
CC(C)c1ccc(CN2CCC2(C)C(=O)Nc2cnc3ccccc3c2)cc1 (stereo unspecified)	-2	.	-16	.	.
C/C(=N\NC(=O)c1c(C)nc2ccccn12)c1ccccc1F	-1	-1	-1	31*	0
Cc1ccc(C2(C)NC(=O)N(CC(=O)Nc3ccc(S(=O)(=O)Nc4nccs4)cc3)C2=O)cc1 (stereo unspecified)	3	31*	4	-1	-1
C[C@@H]1CN([C@@H](C)CO)C(=O)CCCn2nncc2CO[C@H]1CN(C)S(=O)(=O)c1ccc2ccccc2c1	-2	.	-12	.	.
COC(=O)c1ccc(/C=C(\C#N)C(=O)NC(C)c2ccccc2)cc1 (stereo unspecified)	-7	10	-9	8	-1
Cc1ccc2[nH]c(C)c(/C=N/Nc3nc4ccccc4s3)c2c1	6	-7	58*	-1	1
COc1ccc(N(Cc2cc3ccccc3[nH]c2=O)S(=O)(=O)c2ccc(OC)cc2)cc1	-2	-24	-44	9	-2
COc1cc(-c2noc(-c3ccc(NC4CCCC4)c([N+](=O)[O-])c3)n2)cc(OC)c1OC	.	-6	.	.	0
CC(C(=O)N1CCN(Cc2ccccc2)CC1)n1ncn2cccc2c1=O (stereo unspecified)	-2	-16	-3	49*	10
COc1ccccc1CNC(=O)CN1C(=O)NC2(CCOc3ccccc32)C1=O (stereo unspecified)	5	.	0	.	.
CC(C)Cc1nnc(NC(=O)c2cc(-c3ccncc3)nc3ccccc23)s1	3	18	3	3	1
CCOC(=O)c1c(C)[nH]c(CCC(=O)Nc2cc(Cl)ccc2OC)c1C	.	-3	.	.	.
CC1CCCC(C)N1C(=O)COC(=O)c1cccnc1Cl (stereo unspecified)	-1	.	-7	.	.
COc1ccccc1CNC(=O)CCc1c(C)nn(-c2ccc(N3CCCC3)nn2)c1C	.	-9	.	.	0
CCN(CC)S(=O)(=O)c1cc(NC(=O)C(C)N2CCN(c3ccccn3)CC2)ccc1C (stereo unspecified)	4	-21	5	15	35*
N/C(=N\c1nc2c(c(=O)[nH]1)CCCC2)Nc1ccccc1	0	8	11	-4	0
CCOC(=O)c1cc2occc2n1Cc1ccc(F)cc1	-4	-14	-5	34*	0
COc1ccc(-c2[nH]ncc2CN2CCN(Cc3cccs3)CC2)cc1F	0	-21	-15	-15	1
